A selection: hits, their analogues and other compounds. The true share with any hit is near 2.2%.
LMP1 NFkB inh – inhibitors of Epstein-Barr LMP1-induced NF-kappaB reporter; LMP1-induced NF-kappaB luciferase reporter cells, luminescence; inhibition, % at 12.5 µM; hit rate 0.69% among 350,000; AID 504558; in the data active means inhibition above about 41%; inconclusive means no clear call, values can overlap the other calls;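 further: 0% = neutral control wells and 100% = reference inhibitor control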
LGR2 antag – inhibitors of bursicon-induced Drosophila LGR2 receptor cAMP signaling; HEK293 LGR2, CRE-luciferase, bursicon-stimulated, 4 h; inhibition, % at 9.99 µM; AID 720647; hit rate 0.35% among 380,000;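 active means drop in luminescence signal, shown as inhibition above about 50% in the replicate tests, limit read from the data, passing the limit was not always enough; inconclusive means probably only some replicates passing the limit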;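 further: agonist challenge used bursicon conditioned medium at about half maximal strength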
MITF TRPM1 inh – reduces MITF-dependent TRPM1 promoter luciferase signal | SK-MEL-5 TRPM1 promoter luciferase, 24 h | inhibition, % at 12.5 µM | hit rate 0.83% among 330,000 | AID 488899;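 active means mean inhibition across replicates of 60% or more, whatever share of single replicates reaches that level; inconclusive means some that reach 60%, reason not given; inactive means mean inhibition across replicates below 60%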
PAX8 inh HTS – PAX8 transcriptional activity inhibition; RMG-I TPO-luciferase reporter, SteadyGlo, 24 h; inhibition, % at 12.6 µM; hit rate 1.2% among 360,000;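 active means mean replicate inhibition at least 60% with every replicate also reaching 60%; inconclusive means only one of the two criteria is met; inactive means mean below 60% and not all replicates reaching 60%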;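 further: luciferase light reporting Pax8 driven TPO promoter activity; plate controls were median of neutral control wells for no effect and mitoxantrone controls for full effect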
EWS-Fli block – inhibitors of EWS/Fli oncoprotein transcriptional activity. A673 NR0B1-luciferase reporter, viability-normalised. inhibition, % at 12.6 µM. hit rate 0.67% among 350,000;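 active means mean inhibition of at least 50% after viability correction, with every replicate also passing that limit; inconclusive means mean reaches 50% but only one of two replicates passes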;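 further: firefly luciferase signal divided by Alamar Blue viability fluorescence both relative to DMSO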
PGC1a acetyl inh – modulators of PGC1a acetylation. U2OS PGC1a acetylation, AlphaScreen anti-acetyl-lysine; with virally co-expressed GCN5 acetyltransferase. inhibition, % at 15.6 µM. hit rate 0.17% among 350,000;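 active means every replicate shows inhibition of at least 40%; inconclusive means mean inhibition at least 40% but some replicate below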;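 further: 0% = neutral control wells and 100% = positive control wells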
* marks the source's active call; other numbers are inactive results; ? = inconclusive; nt = not tested or not shown; ! = a repeat was not active.

SMILES	LMP1 NFkB inh	LGR2 antag	MITF TRPM1 inh	PAX8 inh HTS	EWS-Fli block	PGC1a acetyl inh
COc1ccc(-c2ccc([C@H]3[C@H](CO)N4CCCCN(C(=O)Cc5ccccc5)C[C@@H]34)cc2)cc1	nt	8	nt	-28	nt	-19
O=C1C(=O)c2ccccc2-c2ccccc21	86*	104*	110*	?	82*	38
CCCNC(=O)N1[C@@H]2Cn3c(ccc(-c4ccccc4OC)c3=O)[C@H]1[C@@H](C(=O)OC)[C@@H]2CO	nt	14	nt	-1	-4	nt
COC1CC2C=C(C)C=CC=CC(=O)NC(c3ccccc3)CC=CCCC(O)CC(=O)C2=C1O (stereo not drawn)	nt	22	nt	116*	55*	nt
CCCCn1c(=O)c(C(=O)Nc2ccccc2S(N)(=O)=O)c(O)c2ccccc21	4	nt	-12	nt	nt	11
O=C(O)[C@H]1[C@H](CO)[C@H]2Cn3c(ccc(-c4ccncc4)c3=O)[C@@H]1N2C(=O)C1CCCCC1	nt	11	nt	nt	1	nt
Brc1ccc(-[n+]2c(-c3ccccc3)cc(-c3ccccc3)cc2-c2ccccc2)cc1	17	-1	70*	98*	49	nt
COc1ccc(NC2Oc3cc4c(cc3C(c3cc(OC)c(OC)c(OC)c3)C2C)OCO4)cc1 (stereo not drawn)	-5	-12	18	38	54*	-11
O=C(O)CCCOc1ccc(Cl)cc1Cl	59*	nt	11	-19	-3	3
COC(=O)[C@H]1[C@H](CO)[C@H]2Cn3c(ccc(-c4ccccc4)c3=O)[C@@H]1N2CC1CCCCC1	nt	-3	nt	2	14	nt
COc1ccc(C(c2nnnn2Cc2ccccc2)N2CCC(n3c(=O)[nH]c4ccccc43)CC2)cc1 (stereo not drawn)	nt	36	nt	89*	-1	21
Cc1nc2ccccc2n1C1CCN(Cc2nnnn2CCc2ccccc2)CC1	47*	nt	-11	18	nt	0
COc1ccc(C#Cc2ccc([C@H]3[C@H]4CN(C(=O)Cc5ccccc5)CCCCN4[C@H]3CO)cc2)cc1	nt	4	nt	1	-2	-2
CCCCCn1c(=O)c(C(=O)Nc2cnccn2)c(O)c2ccccc21	30	11	66*	8	3	7
COC(=O)[C@@H]1[C@@H](CO)[C@@H]2Cn3c(ccc(-c4ccccc4)c3=O)[C@H]1N2CC1CCOCC1	nt	19	nt	11	4	4
COC(=O)[C@@H]1[C@@H](CO)[C@@H]2Cn3c(ccc(-c4ccccc4F)c3=O)[C@H]1N2	nt	-13	nt	1	-3	nt
COCC#Cc1ccc([C@@H]2[C@@H](CO)N3CCCCN(C(=O)Cc4ccccn4)C[C@@H]23)cc1	nt	5	nt	-4	-12	19
C/C=C/c1ccc(C2[C@@H]3CN(C(=O)CN(C)C)C[C@H]2N3)cc1 (stereo partly drawn)	nt	12	nt	-18	-2	8
C[C@H]1CCC[C@@H](O)CCC/C=C/c2cc(O)cc(O)c2C(=O)O1	21	38	10	nt	nt	nt
O=C(Cc1ccccn1)N1CCCCN2[C@H](CO)[C@H](c3ccc(-c4ccccc4)cc3)[C@@H]2C1	nt	-20	nt	-1	-4	-7
CCOC(=O)[C@@H]1[C@@H]2NC(=O)N(C)[C@@]1(C)Oc1ccccc12	nt	nt	nt	2	-4	2
O=C1NC(=O)N(CCc2ccc(F)cc2)C(=O)/C1=C\C=C\c1ccccc1	-26	1	90*	-6	37	1
NC(=O)c1cn(C2OC(CO)C(O)C2O)c2ncnc(N)c12 (stereo not drawn)	81*	71*	84*	96*	55*!	93*!
CCOC(=O)c1c(N)n(CCCOC(=O)c2ccco2)c2nc3ccccc3nc12	-1	nt	89*	nt	nt	19
O=C1CNC[C@H]2[C@@H](c3ccc(Br)cc3)[C@@H](CO)N12	nt	8	nt	-7	-11	0
SMILES	LMP1 NFkB inh	LGR2 antag	MITF TRPM1 inh	PAX8 inh HTS	EWS-Fli block	PGC1a acetyl inh
O=[N+]([O-])c1ccc(N(CCO)CCO)c2c1no[n+]2[O-]	27	?	nt	109*	20	31
O=C(COc1ccc(Cl)cc1Cl)N1CCN(C/C=C/c2ccccc2)CC1	9	1	5	nt	nt	-3
O=c1[nH]c2ccccc2n1C1CCN(C(c2ccccc2OC(F)(F)F)c2nnnn2Cc2ccccc2)CC1 (stereo not drawn)	nt	61*	nt	84*	2	-28
CC(=O)OC(C)(C)/C=C/C(=O)[C@](C)(O)C1[C@H](O)C[C@@]2(C)C3CC=C4C(C[C@H](O)C(=O)C4(C)C)[C@]3(C)C(=O)C[C@]12C (stereo partly drawn)	43*	nt	91*	nt	nt	nt
CCOC(=O)[C@@H]1[C@@H]2NC(=S)N(C)[C@@]1(C)Oc1ccccc12	nt	nt	nt	7	-7	6
CC1(C)C[C@H]2C=C(C=O)[C@]3(C=O)C[C@]3(C)[C@H]2C1	-83	nt	88*	nt	28	17
C=CCN1C(=O)NC(=O)/C(=C/C=C/c2ccccc2)C1=O	-20	nt	94*	45	31	11
COc1ccc(-c2cc(-c3ccccc3)[n+](C)c(-c3ccccc3)c2)cc1	10	44	66*	87*	39	-2
O=C(CCCc1ccc(N(CCCl)CCCl)cc1)NCc1ccccc1	42*	-2	nt	5	28	-1
COC(=O)[C@H]1[C@H](CO)[C@H]2Cn3c(ccc(-c4ccccc4F)c3=O)[C@@H]1N2Cc1ccncc1	nt	-4	nt	1	-3	-4
CN1CCN(c2ccc([N+](=O)[O-])c3no[n+]([O-])c23)CC1	76*	105*	86*	88*	33	?
CN(C)c1ccc(/C=C2/C(=O)NC(=O)N(CCc3ccc(F)cc3)C2=O)cc1	-1	1	-10	-15	-1	nt
CCCCCCCn1c(=O)c(C(=O)Nc2cnccn2)c(O)c2ccccc21	34	2	55	13	3	7
C=CCN1C(=O)NC(=O)/C(=C/c2ccc(OC)c(CSc3ccccn3)c2)C1=O	-9	nt	3	nt	nt	-8
CNC(=O)Oc1ccc(-c2cn3cc(C)ccc3n2)cc1	64*	nt	20	40	70*	nt
O=C(O)[C@@H]1[C@@H](CO)[C@@H]2Cn3c(ccc(-c4cccc(F)c4)c3=O)[C@H]1N2CCc1ccccc1	nt	1	nt	-1	0	-1
N#Cc1cn(C2OC(CO)C(O)C2O)c2ncnc(N)c12 (stereo not drawn)	-181	94*	59	96*	-7	-5
O=C(Cc1cccnc1)N1CCCCN2[C@H](CO)[C@H](c3ccc(/C=C/c4ccccc4)cc3)[C@H]2C1	nt	-20	nt	11	6	2
CC(=O)O[C@H]1[C@H]2O[C@]23[C@@H]2CC[C@]4(O)C[C@@H](O)CC[C@]4(C)C2CC[C@]3(C)[C@H]1c1ccc(=O)oc1 (stereo partly drawn)	49*	nt	79*	nt	nt	nt

Bioassay records from PubChem BioAssay.
